# Records with an inconclusive call do not appear. Calls of active or inactive are those of the source. Calls come from the whole dose curve; as a rule, active = well fitted curve in the direction sought with a large enough effect; inconclusive = small, poorly fitted or top-dose-only effect, or another doubt; inactive = no such curve, though single readings can be large; an effect the other way counts as inactive or inconclusive.
# Legend:
# [1] = qHTS for Inhibitors of Ubiquitin-specific Protease USP2a Using CHOP2 as the Reporter: K633 Counterscreen (AID 652168); note: series mostly up to about 57 µM
# How it was run: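 Detection-system control: fluorescence of K48-linked DiUb-4IQF substrate (100 nM as added) tracked over time, Ex 525/Em 598, with pinned compounds and no enzyme, in pH 8 Tris buffer containing beta-mercaptoethanol and 0.05% Chaps.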
# [2] = qHTS for Inhibitors of Ubiquitin-specific Protease USP2a Using CHOP2 as the Reporter: Cytotox Assay (AID 652170); note: nearly all actives have a fitted effect of over 70% in size; note: potency is the fitted concentration of half-maximal effect
# How it was run: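 Cytotoxicity read as ATP luminescence (CellTiter-Glo) after 72 hr compound treatment at 37 deg C. Cells: HCT116, 600/well in DMEM plus 10% FBS. Normalization between DMSO-treated cells and cell-free wells.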
# [3] = target: Ubiquitin carboxyl-terminal hydrolase 2 (Homo sapiens) (UniProt O75604); experiment: qHTS for Inhibitors of Ubiquitin-specific Protease USP2a Using CHOP2 as the Reporter: K484 Substrate (AID 652173);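 note: cleavage of internally quenched K48 di-ubiquitin substrate measured as rising fluorescence over time; nearly all actives have a fitted effect of over 70% in size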; note: potency is the fitted concentration of half-maximal effect
# Chain of Ubiquitin carboxyl-terminal hydrolase 2 (Homo sapiens) (O75604 whole entry, looked up): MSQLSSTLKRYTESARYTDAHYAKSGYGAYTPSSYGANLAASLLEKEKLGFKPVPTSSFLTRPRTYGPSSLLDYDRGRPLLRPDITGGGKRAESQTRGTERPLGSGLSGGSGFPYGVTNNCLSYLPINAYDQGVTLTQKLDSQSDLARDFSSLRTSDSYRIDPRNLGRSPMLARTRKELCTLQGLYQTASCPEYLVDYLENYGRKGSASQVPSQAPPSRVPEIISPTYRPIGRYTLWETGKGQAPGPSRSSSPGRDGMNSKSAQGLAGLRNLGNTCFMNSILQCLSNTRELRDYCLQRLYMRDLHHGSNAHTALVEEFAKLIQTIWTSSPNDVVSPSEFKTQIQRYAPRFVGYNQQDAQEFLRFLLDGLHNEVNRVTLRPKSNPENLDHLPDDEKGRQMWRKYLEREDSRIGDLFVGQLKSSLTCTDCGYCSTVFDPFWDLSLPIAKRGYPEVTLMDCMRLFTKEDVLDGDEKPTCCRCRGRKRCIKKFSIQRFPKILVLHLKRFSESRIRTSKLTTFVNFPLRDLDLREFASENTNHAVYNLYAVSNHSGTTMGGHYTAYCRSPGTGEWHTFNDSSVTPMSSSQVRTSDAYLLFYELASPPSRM
# How it was run: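 Kinetic fluorescence (Ex 525/Em 598) tracked cleavage of an internally quenched K48 di-ubiquitin substrate, added as a 100 nM solution. The enzyme was added as a 5 nM USP2 solution before compound pinning, with no-enzyme controls. Buffer: Tris pH 8, beta-mercaptoethanol, CHAPS.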
SMILES,outcome [1],Potency [2],Potency [3]
Cc1ccc(S(=O)(=O)Nc2cnccc2C(=O)Nc2nc(-c3ccc4c(c3)CCCC4)cs2)cc1,inactive,20.9 µM (active),2.17 µM (active)
N#Cc1ccccc1S(=O)(=O)Nc1cnccc1C(=O)Nc1nc(-c2ccccc2)cs1,inactive,inactive,7.69 µM (active)
O=C(Nc1ccc(S(=O)(=O)Nc2nccs2)cc1)c1ccc2ccccc2c1,,inactive,2.73 µM (active)
Cc1ccc(S(=O)(=O)Nc2ccc(Cl)c(C(=O)Nc3nc(-c4ccccc4)cs3)c2)cc1,,inactive,2.43 µM (active)
O=C(Nc1nc(-c2ccccc2)cs1)c1ccncc1NS(=O)(=O)c1ccc(F)cc1F,,inactive,3.06 µM (active)
Cc1ccc(-c2cc(C(=O)Nc3ccc4[nH]ccc4c3)c3ccccc3n2)cc1C,,inactive,8.63 µM (active)
CCCOC1CCC(C(=O)Nc2ccc([S+](=O)([O-])Nc3nccs3)cc2)CC1 (centres undefined),,inactive,inactive
O=C(Nc1nc(-c2ccccc2)cs1)c1ccncc1NS(=O)(=O)c1ccccc1F,,inactive,2.43 µM (active)
Cc1ccc(S(=O)(=O)Nc2cnccc2C(=O)Nc2nc(-c3cccc(Cl)c3)cs2)cc1,,23.5 µM (active),2.17 µM (active)
Cc1ccc(S(=O)(=O)Nc2cnccc2C(=O)Nc2nc(-c3ccc(Cl)cc3)cs2)cc1,,23.5 µM (active),2.17 µM (active)
O=C(Nc1ccc(C(=O)Nc2nccs2)cc1)c1ccc2ccccc2c1,,inactive,3.85 µM (active)
Cc1ccc(S(=O)(=O)Nc2ccccc2C(=O)Nc2ncc(-c3ccccc3)o2)cc1,,4.69 µM (active),2.43 µM (active)
Cc1ccc(-c2cc(C(=O)Nc3ccc(S(=O)(=O)Nc4ccccn4)cc3)c3ccccc3n2)cc1C,,inactive,4.32 µM (active)
Cc1ccc(S(=O)(=O)Nc2cnccc2C(=O)Nc2nc(-c3cccnc3)cs2)cc1,,inactive,13.7 µM (active)
O=C(C[C@H]1CC[C@@H](C(=O)Nc2ccc(S(=O)(=O)Nc3nccs3)cc2)C1)c1ccccc1,,inactive,19.3 µM (active)
Cc1ccc(S(=O)(=O)Nc2ccccc2Nc2nc(-c3ccccc3)cs2)cc1,,inactive,3.85 µM (active)

SMILES,outcome [1],Potency [2],Potency [3]
O=S(=O)(Nc1nccs1)c1ccc(Nc2nc(-c3ccc(Cl)c(Cl)c3)cs2)cc1,,inactive,27.3 µM (active)
Cc1ccc(-c2csc(NC(=O)c3ccncc3NS(=O)(=O)c3ccc(C)cc3)n2)cc1,,14.8 µM (active),1.22 µM (active)
CCCc1ccc(-c2csc(NC(=O)c3ccncc3NS(=O)(=O)c3ccc(C)cc3)n2)cc1,,20.9 µM (active),1.53 µM (active)
CNS(=O)(=O)c1ccc(NC(=O)c2cc(-c3ccc(C)c(C)c3)nc3ccccc23)cc1,,inactive,4.85 µM (active)
Cc1cc(S(=O)(=O)Nc2cnccc2C(=O)Nc2nc(-c3ccccc3)cs2)c(C)o1,,23.5 µM (active),3.43 µM (active)
CCCCC1CCC(C(=O)Nc2ccc(S(=O)(=O)Nc3nccs3)cc2)CC1 (centres undefined),,inactive,4.85 µM (active)
O=C(Nc1nc(-c2ccc(F)cc2)cs1)c1ccncc1NS(=O)(=O)c1ccccc1Cl,,inactive,3.06 µM (active)
Cc1ccc(-c2cc(C(=O)Nc3ccc(S(=O)(=O)Nc4cccnc4)cc3)c3ccccc3n2)cc1C,,inactive,6.85 µM (active)
Cc1ccc(-c2cc(C(=O)Nc3ccncc3)c3ccccc3n2)cc1C,,18.7 µM (active),13.7 µM (active)
Cc1ccc(S(=O)(=O)Nc2cc(Cl)c(Cl)cc2C(=O)Nc2nc(-c3ccccc3)cs2)cc1,,5.26 µM (active),1.37 µM (active)
Cc1ccc(S(=O)(=O)Nc2ccc(OC(F)(F)F)cc2C(=O)Nc2nc(-c3ccccc3)cs2)cc1,,5.9 µM (active),2.43 µM (active)
Cc1ccc(-c2cc(C(=O)Nc3ccc(S(C)(=O)=O)cc3)c3ccccc3n2)cc1C,,inactive,6.85 µM (active)
CCc1ccc(S(=O)(=O)Nc2cnccc2C(=O)Nc2nc(-c3ccccc3)cs2)cc1,,20.9 µM (active),1.72 µM (active)
Cc1ccc(-c2cc(C(=O)Nc3ccc(S(=O)(=O)O)cc3)c3ccccc3n2)cc1C,,inactive,13.7 µM (active)
COc1ccc(S(=O)(=O)Nc2cnccc2C(=O)Nc2nc(-c3ccccc3)cs2)cc1,,inactive,3.85 µM (active)

# — PubChem BioAssay (NCATS)
